Source: PubChem BioAssay (National Center for Advancing Translational Sciences (NCATS))
IL1B secr inh = inhibitors of inflammasome signaling (IL-1 beta secretion). THP-1 LPS/ATP IL-1B secretion, AlphaLISA, 16 h; hits give low values. activity change, % at 57.5 µM. 4.7% of 360,000 active. AID 743279; in the data active = activity change below about -50%; inconclusive = mostly about -30% to -49%
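Secreted IL-1B measured by AlphaLISA bead assay after 16 h compound exposure of THP-1 cells; compounds (final up to 57.5 uM) added 1 h before LPS (250 ng/mL) and ATP (1.25 mM) stimulation; lower signal means less secretion.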
TGFb SMAD3 inh = blocks TGF-b signaling | HepG2 CAGA-GFP TGF-b/SMAD3 reporter, GFP fluorescence, 18 h; TGF-beta stimulated, 500 pg/mL final | Potency, µM (highest dose often 46.1 µM), most hits filed as inhibitors | 1.2% of 410,000 active | AID 588855; also: nearly all actives have a fitted effect of over 65% in size
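Inhibition of TGF-beta-driven CAGA-GFP reporter expression in HEPG2 cells is measured by cellular GFP fluorescence after 18 h stimulation with 500 pg/mL recombinant TGF-beta in 1% FBS medium at 37 degrees C.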
DT40 TDP1 CPT = growth inhibition of DT40 Tdp1-/-;hTDP1 cells with camptothecin (screen for TDP1 inhibitors) | chicken DT40 Tdp1-/-;hTDP1 cells + 20 nM CPT, ATP luminescence, 48 h | Potency, µM (top dose mostly 46.2 µM), most hits filed as inhibitors | 12% of 420,000 active | AID 686979; also: nearly all actives have a fitted effect of over 55% in size
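Chicken DT40 Tdp1-/- cells complemented with human TDP1, 400 cells/well, exposed to compounds plus 20 nM camptothecin for at least 48 h at 37 C; viability read as ATP content by CellTiter-Glo luminescence.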
HepG2 viability = HepG2 cytotoxicity, counter-screen for TGF-b inhibitors. 0.76% of 410,000 active. Potency, µM (top dose mostly 46.1 µM), actives largely listed as cytotoxic. HepG2 CAGA-GFP viability, ATP luminescence, 18 h
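HepG2 CAGA-GFP cells (1000/well, DMEM with 1% FBS) received compound, then TGF-beta at 500 pg/mL final, and were incubated 18 hours at 37 degrees C. Viability was read by CellTiter-Glo luminescence. Media-only wells were set as complete cell-killing and DMSO as no toxicity.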
TDP1 cell noCPT = qHTS for Inhibitors of human tyrosyl-DNA phosphodiesterase 1 (TDP1): qHTS in cells in absence of CPT; DT40 Tdp1-/- hTDP1 cells, no CPT, ATP luminescence, 48 h; Potency, µM (titrated, usually from 46.2 µM), usual class: inhibitors; 15% of 420,000 active; also: nearly all actives have a fitted effect of over 55% in size
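Readout: luminescence from CellTiter-Glo after 30 min in the dark at RT. Cells: DT40 Tdp1-/- with stable hTDP1, 400/well. Exposure: compounds alone, ≥48 hr, 37 °C.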
TDP1 block = inhibitors of human tyrosyl-DNA phosphodiesterase TDP1 | AID 485290 | recombinant TDP1, AlphaScreen DNA substrate cleavage | Potency, µM (top dose mostly 130 µM), hits mostly inhibitors | 0.28% of 350,000 active | Q9NUW8; also: nearly all actives have a fitted effect of over 40% in size
Target sequence (Q9NUW8 whole entry, looked up): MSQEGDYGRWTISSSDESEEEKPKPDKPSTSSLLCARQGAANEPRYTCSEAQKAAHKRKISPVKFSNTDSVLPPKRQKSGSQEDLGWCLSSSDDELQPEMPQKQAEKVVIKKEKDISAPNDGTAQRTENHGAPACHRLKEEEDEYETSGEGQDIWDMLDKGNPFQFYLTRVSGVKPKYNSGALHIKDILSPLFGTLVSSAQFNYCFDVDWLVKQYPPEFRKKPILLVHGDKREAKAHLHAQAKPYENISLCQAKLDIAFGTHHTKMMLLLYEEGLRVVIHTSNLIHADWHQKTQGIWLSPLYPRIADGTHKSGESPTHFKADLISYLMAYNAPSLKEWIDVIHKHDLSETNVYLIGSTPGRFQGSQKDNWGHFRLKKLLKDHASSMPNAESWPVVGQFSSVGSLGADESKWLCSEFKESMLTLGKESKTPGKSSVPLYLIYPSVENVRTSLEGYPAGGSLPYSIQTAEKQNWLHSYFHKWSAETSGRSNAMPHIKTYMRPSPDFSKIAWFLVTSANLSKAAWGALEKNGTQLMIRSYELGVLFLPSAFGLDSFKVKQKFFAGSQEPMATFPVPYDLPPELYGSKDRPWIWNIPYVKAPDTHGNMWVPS
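E. coli-derived human Tdp1, 1 nM final. Cpd preinc 15 min RT; substrate 15 nM final, 5 min RT; AS bead mix 10 ug/ml final, 10 min RT. Signal loss = tyrosine-FITC cleavage. No-enzyme wells = max signal.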
Numbers stand for hits; n = inactive; u = inconclusive; x = not tested or not shown; [ ] = another dose, or the depositor's remark. Most compounds without a hit are left out; they make up all but 18% or so of the library. Unless noted, calls follow the shape of the dose curve; as a rule, active = well fitted curve in the direction sought with a large enough effect; inconclusive = small, poorly fitted or top-dose-only effect, or another doubt; inactive = no such curve, though single readings can be large; an effect the other way counts as inactive or inconclusive.

SMILES	IL1B secr inh	TGFb SMAD3 inh	DT40 TDP1 CPT	HepG2 viability	TDP1 cell noCPT	TDP1 block
COc1ccc(CCNC(=O)CN(c2ccccc2)S(=O)(=O)N(C)C)cc1	x	n	x	n	x	n
Cc1cc(C)c(N=Cc2c(O)n(-c3nccs3)c(=O)c3ccccc23)c(C)c1	u	n	u	n	16µM	n
CC(c1ccon1)N(C)C(=O)c1cccc(OC2CCN(S(C)(=O)=O)CC2)c1 (configuration not stated)	n	n	n	n	n	x
COc1cccc(C2C=C(c3ccc(Br)s3)Nc3ncnn32)c1OC (configuration not stated)	n	n	u	n	u	n
Cc1cc(C)c(C)c(OCCCCN(C)Cc2ccccc2)c1	n	n	u	n	21µM	x
Cc1nc(N2CCN(c3ccccn3)CC2)c2c(C)c(C(=O)Nc3ccc(Cl)cc3)sc2n1	-58	n	u	n	u	n
Cc1cccc(NC(=O)c2cc(S(=O)(=O)N3CCc4ccccc43)cn2C)c1	n	n	n	n	n	x
CC(C)Sc1nc2ccccc2n2cnnc12	n	n	n	n	u	n
O=C(c1ccc(NC(=S)NCc2ccc(Cl)cc2)cc1)N1CCCCC1	n	n	u	n	23µM	n
CC1=NN(c2ccccc2)C(=O)/C1=C/c1cn(C)c2ccccc12	n	n	u	n	u	n
CCn1c(C(=O)NCc2ccccc2Br)cc2oc3ccccc3c21	x	n	20.6µM	12.6µM	n	n
Cc1cc(C(=O)Nc2c(C)n(C)n(-c3ccccc3)c2=O)c2ccccc2n1	n	n	n	n	n	n
COC(=O)c1cnc(Oc2ccc(NC(=O)NC(=O)c3ccccc3Cl)cc2)cc1C(F)(F)F	n	n	u	n	4.11µM	n
Cc1cccc2sc(N(CCN(C)C)C(=O)C3CCN(S(=O)(=O)c4cccs4)CC3)nc12	-61	n	u	n	18µM	n
C#CCN1C(=O)C(O)(CC(=O)/C=C/c2ccco2)c2ccccc21 (configuration not stated)	n	u	5.8µM	n	3.66µM	n
Cc1ccc(C(=O)Nc2ccc(-c3nc4ccccc4o3)cc2)cc1Cl	x	n	u	n	u	n[12.3 µM]
CCN(CC)S(=O)(=O)c1ccc(C(=O)NC2CC(=O)N(c3ccc(OC)c(OC)c3)C2)cc1 (configuration not stated)	x	n	n	n	n	n
CCc1ccc2nc(N(Cc3cccnc3)C(C)=O)sc2c1	x	n	u	n	u	n
O=C([C@@H]1C[C@@H](Sc2nc3ccccc3[nH]2)CN1Cc1ccc(Cl)cc1)N1CCN(c2ccccc2F)CC1	x	x	u	x	21µM	x
CCOc1cc(C(=O)O)cc(Cl)c1OC	n	n	n	n	n	n
COc1cccc(NC(=O)C2(C)CCN2C(=O)CC2CC2)c1 (configuration not stated)	n	n	n	n	n	x
COc1ccccc1N1CCN(S(=O)(=O)CCNC(=O)CC2CCCC2)CC1	n	n	u	n	u	x
CC1CC(C)CN(C(=O)C2CCC(CNS(=O)(=O)c3ccccc3)CC2)C1 (configuration not stated)	n	n	u	n	29µM	x
O=C(NCc1ccccc1)c1c2c(nc3ccccc13)C(=O)N(C1CCCCC1)C2	x	n	16µM	n	18µM	n
CCOC(=O)c1sc(N/N=C/c2ccccc2)nc1C	n	u	u	n	u	n
SMILES	IL1B secr inh	TGFb SMAD3 inh	DT40 TDP1 CPT	HepG2 viability	TDP1 cell noCPT	TDP1 block
O=S1(=O)N=C(Nc2nc3c(s2)CCCC3)c2ccccc21	n	u	6.5µM	n	5.2µM	n
O=c1c2cc(C(F)(F)F)ccc2sn1-c1ccccc1	n	n	5.2µM	n	5.2µM	x
CCOc1ccc(/C=C2\SC(=S)N(CC(=O)NCCCN3CCOCC3)C2=O)cc1	n	n	n	n	n	x
CCC(Oc1ccccc1F)C(=O)N1CCC(c2nc3ccccc3s2)CC1 (configuration not stated)	x	u	u	n	16.4µM	n
COc1ccc(N(C)C(=O)c2cc3c(Cl)nc4ccccc4c3s2)cc1	-67.7	n	u	n	20.6µM	n
O=C(O/N=C1\C(=O)N(c2ccccc2)c2ccccc21)C1CC1	n	n	u	n	n	n
